According to the supplement of paper PMC10849652:
Targets with a hit are over-represented here; the source holds about 7,900 in all. About 0.6% of all pairs of compound and target were hits. A number with no mark means an inactive call.

Assays:
Assay in all cases: log2 fold change, soluble protein after heating vs DMSO (PISA); higher = thermal stabilisation; K562 cells, 10 uM, 30 min; active = over 0.2 and 3.5 SD of the protein, either way, in both replicates (recomputed)
[1] = compound: NC(=O)Nc1cc(-c2cccc(F)c2)sc1C(=O)N[C@H]1CCCNC1
Procedure, shortened: (§1)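 K562 cells at 2×10^6 cells/mL were exposed to 10 μM compound for 30 min, then aliquots were heated for 3 min across 48°C-58°C, pooled, and extracted in PBS containing 0.5% NP-40 at 4°C. The supernatant after 21,000xg for 90 min was taken as soluble protein and measured by TMTpro 16plex LC-MS/MS with channel sums equalised. Thermal stability is reported relative to control samples, with values from duplicates. Fold changes are given on a log2 scale.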

[2] = compound: NC(=O)c1cnc(N[C@@H]2CCCC[C@@H]2N)nc1Nc1cccc(-n2nccn2)c1
Procedure, shortened: as §1

[3] = compound: NC1(c2ccc(-c3nc4ccn5c(=O)[nH]nc5c4cc3-c3ccccc3)cc2)CCC1
Procedure, shortened: as §1

[4] = compound: NCC(=O)Nc1ccc(-n2nc(C(F)(F)F)cc2-c2ccc3c(ccc4ccccc43)c2)cc1
Procedure, shortened: as §1

[5] = compound: Nc1ccccc1NC(=O)c1ccc(CNC(=O)OCc2cccnc2)cc1 [entinostat]
Procedure, shortened: as §1

[6] = compound: O=C(CCCCCCC(=O)Nc1ccccc1)NO [vorinostat]
Procedure, shortened: as §1

[7] = compound: O=C(CCCCCCNC(=O)c1cnc(N(c2ccccc2)c2ccccc2Cl)nc1)NO [citarinostat]
Procedure, shortened: as §1

[8] = compound: O=C(O)c1ccc2c(c1)nc(Nc1cccc(Cl)c1)c1ccncc12 [silmitasertib]
Procedure, shortened: as §1

[9] = compound: O=C1NC(=O)C(c2cnc3ccccn23)=C1c1cn2c3c(cc(F)cc13)CN(C(=O)N1CCCCC1)CC2
Procedure, shortened: as §1

[10] = compound: c1cc(OCCN2CCCCC2)cc(-c2n[nH]c3ccc(-c4nnc[nH]4)cc23)c1
Procedure, shortened: as §1

Sequence of UniProt Q68DH5 (Q68DH5 whole entry, looked up): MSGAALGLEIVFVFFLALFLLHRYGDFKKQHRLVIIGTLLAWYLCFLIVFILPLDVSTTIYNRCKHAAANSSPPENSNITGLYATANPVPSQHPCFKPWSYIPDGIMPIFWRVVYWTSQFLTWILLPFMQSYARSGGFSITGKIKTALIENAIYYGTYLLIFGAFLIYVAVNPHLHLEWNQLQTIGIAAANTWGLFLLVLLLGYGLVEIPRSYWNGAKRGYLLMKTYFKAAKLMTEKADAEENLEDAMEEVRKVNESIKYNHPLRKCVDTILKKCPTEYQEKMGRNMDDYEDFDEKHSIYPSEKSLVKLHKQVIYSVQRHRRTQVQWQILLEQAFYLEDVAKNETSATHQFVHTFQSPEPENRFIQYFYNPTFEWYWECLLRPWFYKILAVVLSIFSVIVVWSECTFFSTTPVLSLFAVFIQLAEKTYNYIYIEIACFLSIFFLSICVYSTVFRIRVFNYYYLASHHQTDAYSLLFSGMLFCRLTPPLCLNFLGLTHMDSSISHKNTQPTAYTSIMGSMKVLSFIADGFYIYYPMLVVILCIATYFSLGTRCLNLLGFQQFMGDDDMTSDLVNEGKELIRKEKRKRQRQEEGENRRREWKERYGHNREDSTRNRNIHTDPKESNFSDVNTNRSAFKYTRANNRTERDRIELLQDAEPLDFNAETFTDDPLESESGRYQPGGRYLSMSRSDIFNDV
Sequence of UniProt P55082 (P55082 whole entry, looked up): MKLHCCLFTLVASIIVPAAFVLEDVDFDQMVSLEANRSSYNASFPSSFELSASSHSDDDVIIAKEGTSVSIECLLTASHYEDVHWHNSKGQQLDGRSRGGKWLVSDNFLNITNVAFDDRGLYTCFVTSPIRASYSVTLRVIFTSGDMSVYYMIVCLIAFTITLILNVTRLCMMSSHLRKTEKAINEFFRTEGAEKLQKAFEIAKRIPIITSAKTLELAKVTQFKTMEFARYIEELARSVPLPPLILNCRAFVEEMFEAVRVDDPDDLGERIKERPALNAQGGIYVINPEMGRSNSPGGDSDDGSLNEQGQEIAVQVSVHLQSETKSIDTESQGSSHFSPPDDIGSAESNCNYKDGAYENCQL
Sequence of UniProt Q9NQX7 (Q9NQX7 whole entry, looked up): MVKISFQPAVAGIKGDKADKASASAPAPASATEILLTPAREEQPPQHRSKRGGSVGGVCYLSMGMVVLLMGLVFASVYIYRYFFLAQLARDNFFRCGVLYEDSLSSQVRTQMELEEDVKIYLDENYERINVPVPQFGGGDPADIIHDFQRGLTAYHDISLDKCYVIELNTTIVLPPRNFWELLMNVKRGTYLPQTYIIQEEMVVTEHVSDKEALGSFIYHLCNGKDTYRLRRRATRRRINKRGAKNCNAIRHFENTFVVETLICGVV
Sequence of UniProt P52294 (P52294 whole entry, looked up): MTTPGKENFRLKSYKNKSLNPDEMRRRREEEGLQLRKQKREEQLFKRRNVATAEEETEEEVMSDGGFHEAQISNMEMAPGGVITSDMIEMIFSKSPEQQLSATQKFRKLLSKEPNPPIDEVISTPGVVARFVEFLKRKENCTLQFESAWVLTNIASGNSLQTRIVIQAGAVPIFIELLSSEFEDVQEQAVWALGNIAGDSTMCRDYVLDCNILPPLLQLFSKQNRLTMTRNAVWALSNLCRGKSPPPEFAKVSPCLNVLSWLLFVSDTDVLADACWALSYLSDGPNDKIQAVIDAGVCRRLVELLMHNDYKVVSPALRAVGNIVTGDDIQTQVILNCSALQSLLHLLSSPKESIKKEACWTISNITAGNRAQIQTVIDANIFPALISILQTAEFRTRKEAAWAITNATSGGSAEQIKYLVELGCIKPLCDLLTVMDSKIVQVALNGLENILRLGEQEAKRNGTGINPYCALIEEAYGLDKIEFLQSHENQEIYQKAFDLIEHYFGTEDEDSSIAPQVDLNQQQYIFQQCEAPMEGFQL
Sequence of UniProt A8MWY0 (A8MWY0 whole entry, looked up): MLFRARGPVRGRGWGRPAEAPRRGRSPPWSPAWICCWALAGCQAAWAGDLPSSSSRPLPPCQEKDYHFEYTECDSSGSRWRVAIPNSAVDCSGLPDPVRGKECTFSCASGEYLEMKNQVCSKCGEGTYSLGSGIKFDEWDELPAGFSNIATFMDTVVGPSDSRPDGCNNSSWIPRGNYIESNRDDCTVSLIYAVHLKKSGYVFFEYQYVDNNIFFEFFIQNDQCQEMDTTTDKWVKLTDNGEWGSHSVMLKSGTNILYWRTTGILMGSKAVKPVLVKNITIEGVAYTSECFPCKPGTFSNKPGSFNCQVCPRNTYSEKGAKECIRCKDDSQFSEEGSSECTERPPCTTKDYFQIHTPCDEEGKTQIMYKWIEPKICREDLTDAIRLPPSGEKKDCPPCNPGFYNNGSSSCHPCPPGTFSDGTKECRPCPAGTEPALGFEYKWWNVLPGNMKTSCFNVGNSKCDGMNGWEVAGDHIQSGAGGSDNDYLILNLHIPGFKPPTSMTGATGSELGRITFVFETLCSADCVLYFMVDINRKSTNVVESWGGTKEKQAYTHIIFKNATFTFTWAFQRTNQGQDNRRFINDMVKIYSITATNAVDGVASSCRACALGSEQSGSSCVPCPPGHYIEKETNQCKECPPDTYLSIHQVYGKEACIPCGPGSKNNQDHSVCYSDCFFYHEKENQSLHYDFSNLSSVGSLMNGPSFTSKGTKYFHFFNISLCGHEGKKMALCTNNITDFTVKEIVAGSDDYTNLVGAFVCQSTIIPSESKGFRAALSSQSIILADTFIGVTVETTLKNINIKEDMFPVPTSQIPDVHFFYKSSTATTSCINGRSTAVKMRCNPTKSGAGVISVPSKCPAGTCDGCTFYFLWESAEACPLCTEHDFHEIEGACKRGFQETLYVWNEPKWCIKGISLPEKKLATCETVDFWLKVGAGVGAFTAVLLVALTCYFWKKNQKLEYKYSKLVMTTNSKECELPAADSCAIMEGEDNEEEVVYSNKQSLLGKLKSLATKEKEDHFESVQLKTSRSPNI
Sequence of UniProt P17936 (P17936 whole entry, looked up): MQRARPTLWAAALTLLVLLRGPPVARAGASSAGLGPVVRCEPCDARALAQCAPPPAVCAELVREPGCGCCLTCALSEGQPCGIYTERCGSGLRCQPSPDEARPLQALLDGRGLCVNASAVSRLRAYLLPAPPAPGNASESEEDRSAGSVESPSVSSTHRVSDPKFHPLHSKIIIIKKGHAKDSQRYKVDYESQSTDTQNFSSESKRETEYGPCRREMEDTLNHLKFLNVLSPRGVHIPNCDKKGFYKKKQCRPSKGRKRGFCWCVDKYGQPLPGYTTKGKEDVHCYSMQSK
Sequence of UniProt Q08334 (Q08334 whole entry, looked up): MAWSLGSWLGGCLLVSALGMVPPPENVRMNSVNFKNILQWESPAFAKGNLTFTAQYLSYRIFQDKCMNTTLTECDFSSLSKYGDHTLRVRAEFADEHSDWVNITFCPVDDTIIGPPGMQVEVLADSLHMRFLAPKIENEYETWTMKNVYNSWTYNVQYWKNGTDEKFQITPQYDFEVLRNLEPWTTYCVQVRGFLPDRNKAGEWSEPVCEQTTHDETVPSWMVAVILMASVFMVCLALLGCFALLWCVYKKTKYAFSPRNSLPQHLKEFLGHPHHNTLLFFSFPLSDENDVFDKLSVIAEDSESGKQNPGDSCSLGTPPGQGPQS
Sequence of UniProt Q9NYL2 (Q9NYL2 whole entry, looked up): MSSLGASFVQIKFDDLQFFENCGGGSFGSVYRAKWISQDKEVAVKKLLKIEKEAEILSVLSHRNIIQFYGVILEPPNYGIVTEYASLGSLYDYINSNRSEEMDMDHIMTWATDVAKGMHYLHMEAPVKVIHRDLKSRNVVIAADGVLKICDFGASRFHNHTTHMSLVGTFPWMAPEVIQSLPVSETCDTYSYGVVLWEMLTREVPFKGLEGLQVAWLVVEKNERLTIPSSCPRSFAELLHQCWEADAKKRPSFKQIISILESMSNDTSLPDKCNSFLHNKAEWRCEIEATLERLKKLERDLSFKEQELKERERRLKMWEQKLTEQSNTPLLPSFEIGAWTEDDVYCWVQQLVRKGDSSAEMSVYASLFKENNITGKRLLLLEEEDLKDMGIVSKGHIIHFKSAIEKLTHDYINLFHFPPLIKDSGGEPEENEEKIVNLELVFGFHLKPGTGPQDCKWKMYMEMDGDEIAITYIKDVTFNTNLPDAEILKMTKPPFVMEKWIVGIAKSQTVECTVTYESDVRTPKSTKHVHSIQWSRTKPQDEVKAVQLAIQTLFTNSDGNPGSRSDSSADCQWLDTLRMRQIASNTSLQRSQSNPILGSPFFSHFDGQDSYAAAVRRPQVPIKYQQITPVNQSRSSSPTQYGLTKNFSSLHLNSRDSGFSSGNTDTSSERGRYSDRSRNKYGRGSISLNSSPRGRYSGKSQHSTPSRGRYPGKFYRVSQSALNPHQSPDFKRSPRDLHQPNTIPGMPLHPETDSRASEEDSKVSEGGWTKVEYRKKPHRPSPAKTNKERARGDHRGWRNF
Sequence of UniProt P02545 (P02545 whole entry, looked up): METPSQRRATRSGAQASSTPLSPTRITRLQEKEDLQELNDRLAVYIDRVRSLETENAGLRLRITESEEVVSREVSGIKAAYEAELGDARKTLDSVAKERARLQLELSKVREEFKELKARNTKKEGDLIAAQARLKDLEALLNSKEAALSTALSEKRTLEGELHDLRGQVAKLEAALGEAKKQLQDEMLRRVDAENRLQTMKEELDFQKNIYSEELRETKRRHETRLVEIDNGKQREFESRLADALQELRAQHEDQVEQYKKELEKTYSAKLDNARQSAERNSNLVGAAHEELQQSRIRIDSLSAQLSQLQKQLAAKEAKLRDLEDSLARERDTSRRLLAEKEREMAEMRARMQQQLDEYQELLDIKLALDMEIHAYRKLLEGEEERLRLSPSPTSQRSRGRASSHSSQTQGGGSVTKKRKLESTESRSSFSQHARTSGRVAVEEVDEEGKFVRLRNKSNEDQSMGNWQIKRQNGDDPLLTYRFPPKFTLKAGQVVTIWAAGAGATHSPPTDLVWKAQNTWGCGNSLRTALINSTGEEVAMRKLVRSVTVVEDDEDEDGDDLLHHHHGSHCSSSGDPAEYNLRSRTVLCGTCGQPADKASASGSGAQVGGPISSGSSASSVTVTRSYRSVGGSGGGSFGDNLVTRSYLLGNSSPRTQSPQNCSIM

For KIAA1324L (UniProt A8MWY0), the log2 fold change [1] was -0.016, the log2 fold change [2] was -0.015 and the log2 fold change [3] was -0.138. The log2 fold change [4] was 0.009, the log2 fold change [5] was -0.067 and the log2 fold change [6] was 0.003. It also gave a log2 fold change [7] of 0.004, a log2 fold change [8] of -0.014 and a log2 fold change [9] of -0.013. The log2 fold change [10] was -0.094.
LMNA (UniProt P02545) showed a log2 fold change [1] of 0.205, a log2 fold change [2] of -0.013 and a log2 fold change [3] of 0.024. The log2 fold change [4] was 0.047, the log2 fold change [5] was -0.004 and the log2 fold change [6] was -0.026. It also gave a log2 fold change [7] of 0.039, a log2 fold change [8] of 0.015 and a log2 fold change [9] of -0.075. For the same target, the log2 fold change [10] was -0.068.
For KIFBP (UniProt Q96EK5), the log2 fold change [1] was 0.002, the log2 fold change [2] was -0.166 and the log2 fold change [3] was -0.117. The log2 fold change [4] was -0.091, the log2 fold change [5] was 0.059 and the log2 fold change [6] was 0.088. For the same target, the log2 fold change [7] was 0.043, the log2 fold change [8] was -0.02 and the log2 fold change [9] was 0.024. For the same target, the log2 fold change [10] was -0.056.
MAGEA9 (UniProt P43362) was tested, and the log2 fold change [1] was -0.017, the log2 fold change [2] was -0.027 and the log2 fold change [3] was -0.243. It also gave a log2 fold change [4] of 0.033, a log2 fold change [5] of 0 and a log2 fold change [6] of 0.132. The log2 fold change [7] was 0.013, the log2 fold change [8] was 0.052 and the log2 fold change [9] was -0.079. The log2 fold change [10] was -0.106.
LMBRD2 (UniProt Q68DH5) was tested, and the log2 fold change [1] was 0.028, the log2 fold change [2] was 0.044 and the log2 fold change [3] was 0.099. It also gave a log2 fold change [4] of -0.025, a log2 fold change [5] of -0.011 and a log2 fold change [6] of -0.015. The log2 fold change [7] was 0.057, the log2 fold change [8] was -0.049 and the log2 fold change [9] was -0.09. For the same target, the log2 fold change [10] was -0.005.
MAD2L1 (UniProt Q13257) gave a log2 fold change [1] of -0.013, a log2 fold change [2] of -0.09 and a log2 fold change [3] of -0.193. For the same target, the log2 fold change [4] was -0.124, the log2 fold change [5] was 0.036 and the log2 fold change [6] was 0.021. For the same target, the log2 fold change [7] was 0.014, the log2 fold change [8] was 0.072 and the log2 fold change [9] was -0.032. For the same target, the log2 fold change [10] was 0.006.
IK (UniProt Q13123) was tested, and the log2 fold change [1] was -0.016, the log2 fold change [2] was 0.119 and the log2 fold change [3] was 0.06. The log2 fold change [4] was -0.08, the log2 fold change [5] was 0.008 and the log2 fold change [6] was 0.026. For the same target, the log2 fold change [7] was -0.235, the log2 fold change [8] was 0.132 and the log2 fold change [9] was 0.017. For the same target, the log2 fold change [10] was -0.078.
LRBA, A0A494BZW2 was tested, and the log2 fold change [1] was 0.036, the log2 fold change [2] was -0.031 and the log2 fold change [3] was -0.114. For the same target, the log2 fold change [5] was 0.232, the log2 fold change [6] was -0.032 and the log2 fold change [7] was 0.03. It also gave a log2 fold change [8] of 0.011, a log2 fold change [9] of 0.063 and a log2 fold change [10] of 0.028.
In the case of MFAP3 (UniProt P55082), the log2 fold change [1] is reported as 0.043, the log2 fold change [2] is reported as -0.04 and the log2 fold change [4] is reported as -0.09. The log2 fold change [5] was -0.052 and the log2 fold change [9] was -0.243.
LPGAT1 (UniProt Q92604) gave a log2 fold change [1] of 0.038, a log2 fold change [2] of 0.048 and a log2 fold change [3] of -0.102. It also gave a log2 fold change [4] of 0.063, a log2 fold change [5] of -0.047 and a log2 fold change [7] of 0.157. It also gave a log2 fold change [8] of -0.015, a log2 fold change [9] of -0.015 and a log2 fold change [10] of -0.108.
In the case of KPNA1 (UniProt P52294), the log2 fold change [1] is reported as -0.02, the log2 fold change [2] is reported as -0.014 and the log2 fold change [3] is reported as -0.047. It also gave a log2 fold change [4] of -0.058, a log2 fold change [5] of 0.099 and a log2 fold change [6] of 0.036. The log2 fold change [7] was 0.166, the log2 fold change [8] was 0.088 and the log2 fold change [9] was 0.064. The log2 fold change [10] was -0.037.
In the case of MAP3K20 isoform 2 (UniProt Q9NYL2), the log2 fold change [1] is reported as 0.09, the log2 fold change [2] is reported as -0.041 and the log2 fold change [3] is reported as 0.099. It also gave a log2 fold change [5] of 0.056, a log2 fold change [8] of 0.009 and a log2 fold change [9] of -0.008.
In the case of IL10RB (UniProt Q08334), the log2 fold change [1] is reported as -0.113, the log2 fold change [2] is reported as -0.121 and the log2 fold change [4] is reported as -0.031. The log2 fold change [5] was -0.431 (active), the log2 fold change [6] was 0.109 and the log2 fold change [7] was 0.055. The log2 fold change [9] was 0.062 and the log2 fold change [10] was -0.026.
MAP3K20 (UniProt Q9NYL2) gave a log2 fold change [1] of -0.008, a log2 fold change [2] of 0.035 and a log2 fold change [3] of -0.012. For the same target, the log2 fold change [4] was -0.03, the log2 fold change [5] was 0.019 and the log2 fold change [6] was 0. The log2 fold change [7] was 0.002, the log2 fold change [8] was 0.031 and the log2 fold change [9] was 0.026. For the same target, the log2 fold change [10] was -0.09.
In the case of ITM2C (UniProt Q9NQX7), the log2 fold change [1] is reported as -0.309, the log2 fold change [2] is reported as -0.009 and the log2 fold change [4] is reported as -0.133. The log2 fold change [5] was 0.164, the log2 fold change [6] was -0.032 and the log2 fold change [9] was 0.029.
IGFBP3 isoform 2 (UniProt P17936) gave a log2 fold change [1] of 0.042, a log2 fold change [2] of -0.142 and a log2 fold change [4] of -0.043. For the same target, the log2 fold change [5] was -0.02, the log2 fold change [6] was 0.167 and the log2 fold change [9] was -0.047.
